Experimental data reported in PubChem BioAssay (NCATS).
Results filed as inconclusive are left out. The source made the active and inactive calls. Unless noted, calls follow the shape of the dose curve; as a rule, active = well fitted curve in either direction with a large enough effect (not every such curve was filed as active); inconclusive = small, poorly fitted or top-dose-only effect, or another doubt; inactive = flat fitted curve, though single readings scatter.

Columns and labels:
[1] = molecular target: Lysosomal acid glucosylceramidase (Homo sapiens) (UniProt P04062); assay: Glucocerebrosidase-p2 (AID 348; in the data active = potency below about 10 µM; also: potency is read from the fitted curve at half-maximal effect); details: purified GBA, blue fluorogenic substrate, 40 min
Lysosomal acid glucosylceramidase (Homo sapiens), sequence (P04062 whole entry, looked up): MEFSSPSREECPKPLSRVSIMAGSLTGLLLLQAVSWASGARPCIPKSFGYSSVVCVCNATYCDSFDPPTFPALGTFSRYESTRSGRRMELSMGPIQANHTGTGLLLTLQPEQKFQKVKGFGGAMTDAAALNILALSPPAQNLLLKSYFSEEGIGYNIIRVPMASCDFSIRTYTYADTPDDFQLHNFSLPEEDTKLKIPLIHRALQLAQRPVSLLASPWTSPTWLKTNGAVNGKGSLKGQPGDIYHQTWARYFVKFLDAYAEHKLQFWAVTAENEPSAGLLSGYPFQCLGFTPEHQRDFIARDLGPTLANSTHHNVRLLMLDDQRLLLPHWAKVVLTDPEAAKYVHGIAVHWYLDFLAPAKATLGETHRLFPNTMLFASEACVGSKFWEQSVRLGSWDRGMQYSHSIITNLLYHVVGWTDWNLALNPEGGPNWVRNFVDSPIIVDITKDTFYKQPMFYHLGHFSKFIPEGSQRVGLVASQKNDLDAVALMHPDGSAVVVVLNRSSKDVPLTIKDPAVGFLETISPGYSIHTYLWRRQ
Method in brief: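 Normal human glucocerebrosidase (0.2 nM) with blue fluorogenic substrate (80 uM final) in citrate/phosphate pH 5.9 with 10mM sodium taurocholate, 0.01% tween-20; 40 min RT, NaOH/glycine stop; fluorescence Ex 365/Em 440; AC50 from a titration from 0.6 nM upwards.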

[2] = AP1 Signaling Pathway (AID 357); details: ME-180 AP-1-bla reporter, EGF-induced, beta-lactamase ratio, 5 h; at 7.69 µM (top of the series) unless noted;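 also: ME-180 reporter cells stimulated with EGF at its EC50 level; % is scaled to controls: 0 for no effect and ±100 for the full control effect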
Method in brief: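 First, ME-180 AP-1-bla cells were cultured overnight at 37 °C in low-serum Opti-MEM. Next, titrated compounds with EC50 EGF were incubated 5 hours. Finally, CCF4 was added for 2.5 hours and the 460/530 nm ratio recorded.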

[3] = molecular target: Cytochrome P450 1A2 (Homo sapiens) (UniProt P05177); assay: p450-cyp1a2 (AID 410; calls by dose curve; also: potency is read from the fitted curve at half-maximal effect;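 as to activity change, negative = inhibition: -100% = full effect of reference inhibitor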); details: recombinant CYP1A2, luciferin-ME demethylation, luminescence; series mostly up to 57 µM
Cytochrome P450 1A2 (Homo sapiens), sequence (P05177 whole entry, looked up): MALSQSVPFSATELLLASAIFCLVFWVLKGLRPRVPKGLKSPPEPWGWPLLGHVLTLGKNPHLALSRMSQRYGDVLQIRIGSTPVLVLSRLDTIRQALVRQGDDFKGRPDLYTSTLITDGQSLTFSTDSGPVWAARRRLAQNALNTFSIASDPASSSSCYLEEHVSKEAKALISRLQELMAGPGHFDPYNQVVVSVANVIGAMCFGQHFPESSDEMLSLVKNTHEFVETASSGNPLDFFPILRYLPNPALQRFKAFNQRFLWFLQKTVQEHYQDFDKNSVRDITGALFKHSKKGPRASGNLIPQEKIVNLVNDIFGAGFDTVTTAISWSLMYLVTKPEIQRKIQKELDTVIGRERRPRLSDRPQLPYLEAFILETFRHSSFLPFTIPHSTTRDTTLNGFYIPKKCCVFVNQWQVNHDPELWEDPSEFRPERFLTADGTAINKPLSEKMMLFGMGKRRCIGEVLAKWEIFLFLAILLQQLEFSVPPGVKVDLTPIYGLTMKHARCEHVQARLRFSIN
Method in brief: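 Read-out is luminescence from luciferin produced by CYP1A2 demethylation of Luciferin-ME (100uM, at Km). Detection reagent stopped the 60 min NADPH-dependent reaction; signals were normalized to 57 uM furafylline.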

[4] = NFAT Signaling Pathway (AID 444); details: Jurkat NFAT-bla M1, carbachol, beta-lactamase ratio, 5 h; at 7.69 µM (top of the series) unless noted;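 also: carbachol stimulus at about its EC50 of 1 µM final; % is scaled to controls: 0 for no effect and ±100 for the full control effect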
Method in brief: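 Read-out: CCF4 FRET ratio (460 nm/530 nm) after 1 h RT dye loading, used for %activity and AC50 from titration series. Cells: Jurkat NFAT-β-lactamase/M1 line, treated with compound plus 1 uM carbachol for 5 h, 37 °C.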

[5] = Stat Signaling Pathway (AID 446); details: ME-180 (cervical carcinoma) SIE beta-lactamase reporter, IL-6 stimulated, 5 h; at 7.69 µM (top of the series) unless noted;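 also: ME-180 cervical cancer cells given 40 pM IL-6 alongside compound; SIE-controlled beta-lactamase reporter measured as 460/530 nm FRET emission ratio; % is scaled to controls: 0 for no effect and ±100 for the full control effect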
Method in brief: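 Overnight-plated ME-180 cells bearing a STAT Inducible Element beta-lactamase reporter; 5 h co-exposure to compound and 40 pM IL-6; values normalized to 300 pM IL-6 and 125 nM JAK inhibitor controls.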

[6] = molecular target: Glucocorticoid receptor (Homo sapiens) (UniProt P04150); assay: GR-EFC Redistribution (AID 451; calls by dose curve; also: potency is read from the fitted curve at half-maximal effect); details: CHO-K1 GR-EFC translocation, beta-gal luminescence, 2 h
Glucocorticoid receptor (Homo sapiens), sequence (P04150 whole entry, looked up, the tested form may be a part): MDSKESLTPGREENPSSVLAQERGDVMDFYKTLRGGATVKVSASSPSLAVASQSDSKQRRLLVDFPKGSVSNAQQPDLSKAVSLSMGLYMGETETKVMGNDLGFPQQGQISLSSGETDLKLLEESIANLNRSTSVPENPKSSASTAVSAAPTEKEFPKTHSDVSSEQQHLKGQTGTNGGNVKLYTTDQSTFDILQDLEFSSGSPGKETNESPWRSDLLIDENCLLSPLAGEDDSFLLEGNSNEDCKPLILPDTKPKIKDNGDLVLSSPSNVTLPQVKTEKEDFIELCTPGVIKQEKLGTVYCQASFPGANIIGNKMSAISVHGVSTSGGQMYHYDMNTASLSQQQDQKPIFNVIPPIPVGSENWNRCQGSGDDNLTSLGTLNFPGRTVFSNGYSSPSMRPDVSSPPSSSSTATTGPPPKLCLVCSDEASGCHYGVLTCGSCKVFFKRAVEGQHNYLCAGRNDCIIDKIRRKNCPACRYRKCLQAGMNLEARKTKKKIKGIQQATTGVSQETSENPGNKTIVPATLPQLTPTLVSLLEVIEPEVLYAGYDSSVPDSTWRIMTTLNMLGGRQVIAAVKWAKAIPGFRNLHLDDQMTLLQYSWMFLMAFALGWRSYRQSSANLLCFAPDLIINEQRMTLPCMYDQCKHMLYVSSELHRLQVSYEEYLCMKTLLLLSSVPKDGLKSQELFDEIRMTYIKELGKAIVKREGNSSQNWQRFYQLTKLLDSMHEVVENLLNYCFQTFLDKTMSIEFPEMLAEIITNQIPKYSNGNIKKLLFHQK
Method in brief: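 Translocation of GR-ED fusion to nuclear EA restores b-gal, read by luminescence after 1 h room-temperature detection. Engineered CHO-K1 biosensor cells, 1,000/well, exposed 2 h at 37 C to titrations up to 46 uM final.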

[7] = molecular target: 3',5'-cyclic-AMP phosphodiesterase 4B (Homo sapiens) (UniProt Q07343); assay: qHTS Assay for Inhibitors of PDE-IV (AID 607; active = well fitted activation curve with a large enough effect in the main read-out, with a control signal flat, not every such curve was filed as active; also: % of control where 0% means no effect); details: HEK293 ACTOne CNG channel cells, membrane potential fluorescence; series mostly up to 22.9 µM
3',5'-cyclic-AMP phosphodiesterase 4B (Homo sapiens), sequence (Q07343 whole entry, looked up): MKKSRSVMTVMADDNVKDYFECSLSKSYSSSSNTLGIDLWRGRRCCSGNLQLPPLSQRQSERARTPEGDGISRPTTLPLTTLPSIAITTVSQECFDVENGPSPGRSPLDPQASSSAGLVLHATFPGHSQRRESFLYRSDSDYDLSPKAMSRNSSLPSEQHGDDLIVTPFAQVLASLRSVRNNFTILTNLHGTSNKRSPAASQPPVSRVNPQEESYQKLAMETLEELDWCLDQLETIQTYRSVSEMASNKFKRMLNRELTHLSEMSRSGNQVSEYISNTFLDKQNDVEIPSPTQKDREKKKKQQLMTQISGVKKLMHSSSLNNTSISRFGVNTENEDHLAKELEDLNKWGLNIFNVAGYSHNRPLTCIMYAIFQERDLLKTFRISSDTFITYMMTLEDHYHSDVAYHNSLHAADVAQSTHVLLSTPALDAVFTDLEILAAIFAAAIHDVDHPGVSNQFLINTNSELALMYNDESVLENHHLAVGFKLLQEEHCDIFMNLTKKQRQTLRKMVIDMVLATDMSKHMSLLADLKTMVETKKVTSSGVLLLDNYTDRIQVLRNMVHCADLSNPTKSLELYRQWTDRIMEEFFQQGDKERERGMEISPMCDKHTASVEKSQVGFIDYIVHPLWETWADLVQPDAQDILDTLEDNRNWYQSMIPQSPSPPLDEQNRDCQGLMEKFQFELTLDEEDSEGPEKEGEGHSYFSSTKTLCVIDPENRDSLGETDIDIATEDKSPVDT
Method in brief: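 Live HEK293 cells with a modified cyclic nucleotide-gated (CNG) channel report intracellular cAMP via membrane-potential dye fluorescence (ex 535/em 590 nm). Endogenous PDE-IV was targeted. Compounds were tested at up to 22.9 uM final; RO 20-1724 100 uM served as control.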

[8] = molecular target: Cytochrome P450 2C9 (Homo sapiens) (UniProt P11712); assay: qHTS Assay for Inhibitors and Substrates of Cytochrome P450 2C9 (AID 883; active = well fitted curve in the direction sought with a large enough effect; an effect the other way counts as inactive or inconclusive; also: nearly all actives have a fitted effect of over 60% in size; also: potency is read from the fitted curve at half-maximal effect); details: recombinant CYP2C9, luciferin-H luminescence, 60 min; series mostly up to 57.1 µM
Cytochrome P450 2C9 (Homo sapiens), sequence (P11712 whole entry, looked up): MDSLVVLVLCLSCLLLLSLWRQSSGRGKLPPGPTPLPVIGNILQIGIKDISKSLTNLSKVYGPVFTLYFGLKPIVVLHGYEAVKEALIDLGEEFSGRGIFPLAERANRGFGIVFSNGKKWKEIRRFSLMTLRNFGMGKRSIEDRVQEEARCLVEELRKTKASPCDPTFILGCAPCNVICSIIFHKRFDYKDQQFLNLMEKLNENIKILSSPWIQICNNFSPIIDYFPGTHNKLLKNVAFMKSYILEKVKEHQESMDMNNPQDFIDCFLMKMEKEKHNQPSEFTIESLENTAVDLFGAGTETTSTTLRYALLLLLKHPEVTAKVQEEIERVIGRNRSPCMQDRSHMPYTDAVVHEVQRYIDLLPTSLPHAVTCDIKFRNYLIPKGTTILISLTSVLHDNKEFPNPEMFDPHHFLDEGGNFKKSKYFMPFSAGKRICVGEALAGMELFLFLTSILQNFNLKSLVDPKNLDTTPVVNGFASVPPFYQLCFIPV
Method in brief: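 Inhibition of CYP2C9 is scored as loss of luminescence, with 57uM sulphaphenazole defining 100% inhibition. Substrate Luciferin-H is used at 100uM, equal to its KM; enzyme at 10nM in 25mM KPO4, 60 min at 37C with NADPH regeneration.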

[9] = qHTS Assay for Lipid Storage Modulators (AID 1519; calls by dose curve); details: Drosophila S3 cells, BODIPY lipid droplet/cell ratio, laser cytometry, cells loaded with oleic acid; for activity change, negative = inhibition: at 57.5 µM (top of the series)
Method in brief: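 Cells seeded at 5,000 per well were treated with compounds over a concentration series and loaded with oleic acid (400 uM, as added). Lipid droplet fluorescence (488 nm excitation, 500-530 nm channel) was read by laser-scanning cytometry and normalized to 20 uM Triacsin C.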

[10] = Primary qHTS for small molecule stabilizers of the endoplasmic reticulum resident proteome: Secreted ER Calcium Modulated Protein (SERCaMP) assay (AID 1508630; active = well fitted curve in the direction sought with a large enough effect; an effect the other way counts as inactive or inconclusive; also: % is scaled to controls: 0 for no effect and ±100 for the full control effect); details: SH-SY5Y GLuc-SERCaMP (Gaussia luciferase released on ER calcium loss) secretion, thapsigargin, luminescence; series mostly up to 38.4 µM
Method in brief: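 The SH-SY5Y reporter protocol was run at 3 concentrations up to 38.3 uM (primary) or 11 concentrations (follow-up): 16 h compound, 100 nM thapsigargin for 4 h, then extracellular luciferase luminescence.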

[11] = molecular target: Mitogen-activated protein kinase 10 (Mus musculus) (UniProt Q61831); assay: JNK3 AlphaScreen Assay (AID 530); details: JNK3 lysate, c-Jun phosphorylation; series mostly up to 57.1 µM
Method in brief: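 Kinase buffer: 20 mM Tris-HCl pH 7.6, 10 mM MgCl2, 1 mM DTT, 0.1 mM Na3VO4, 0.01% Tween-20; ATP 10 uM. Substrate biotin-GST-cJun(1-79), enzyme from activated HepG2 lysates. Detection by Ser73 phospho-antibody AlphaScreen.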

[12] = molecular target: Cytochrome P450 3A4 (Homo sapiens) (UniProt P08684); assay: qHTS Assay for Activators of Cytochrome P450 3A4 (AID 885; active = well fitted curve in the direction sought with a large enough effect; an effect the other way counts as inactive or inconclusive; also: nearly all actives have a fitted effect of over 65% in size); details: recombinant CYP3A4, Luciferin-PPXE luminescence, 60 min; series mostly up to 57.1 µM
Cytochrome P450 3A4 (Homo sapiens), sequence (P08684 whole entry, looked up): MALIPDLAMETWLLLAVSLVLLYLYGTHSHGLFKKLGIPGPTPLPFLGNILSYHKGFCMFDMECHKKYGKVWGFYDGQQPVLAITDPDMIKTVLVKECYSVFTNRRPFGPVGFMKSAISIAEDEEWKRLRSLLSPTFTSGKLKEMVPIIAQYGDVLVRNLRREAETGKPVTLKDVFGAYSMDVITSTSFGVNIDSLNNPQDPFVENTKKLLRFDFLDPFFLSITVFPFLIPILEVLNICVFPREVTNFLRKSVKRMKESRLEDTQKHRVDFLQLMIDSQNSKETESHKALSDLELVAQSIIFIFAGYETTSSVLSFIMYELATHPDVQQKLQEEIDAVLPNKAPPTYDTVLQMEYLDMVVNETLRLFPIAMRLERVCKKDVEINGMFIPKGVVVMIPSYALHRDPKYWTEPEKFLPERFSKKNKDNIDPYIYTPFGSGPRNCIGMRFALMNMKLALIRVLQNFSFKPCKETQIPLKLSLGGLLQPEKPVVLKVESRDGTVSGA
Method in brief: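 Using 20nM recombinant human CYP3A4 in potassium phosphate (200mM), substrate Luciferin-PPXE at 25uM, luminescent luciferin detection followed a 60-min RT NADPH reaction; data scaled to 57 uM ketoconazole.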

[13] = molecular target: Cytochrome P450 2D6 (Homo sapiens) (UniProt P10635); assay: qHTS Assay for Inhibitors and Substrates of Cytochrome P450 2D6 (AID 891; active = well fitted curve in the direction sought with a large enough effect; an effect the other way counts as inactive or inconclusive; also: potency is read from the fitted curve at half-maximal effect; nearly all actives have a fitted effect of over 60% in size); details: recombinant CYP2D6, luciferin-ME EGE luminescence; series mostly up to 57.1 µM
Cytochrome P450 2D6 (Homo sapiens), sequence (P10635 whole entry, looked up): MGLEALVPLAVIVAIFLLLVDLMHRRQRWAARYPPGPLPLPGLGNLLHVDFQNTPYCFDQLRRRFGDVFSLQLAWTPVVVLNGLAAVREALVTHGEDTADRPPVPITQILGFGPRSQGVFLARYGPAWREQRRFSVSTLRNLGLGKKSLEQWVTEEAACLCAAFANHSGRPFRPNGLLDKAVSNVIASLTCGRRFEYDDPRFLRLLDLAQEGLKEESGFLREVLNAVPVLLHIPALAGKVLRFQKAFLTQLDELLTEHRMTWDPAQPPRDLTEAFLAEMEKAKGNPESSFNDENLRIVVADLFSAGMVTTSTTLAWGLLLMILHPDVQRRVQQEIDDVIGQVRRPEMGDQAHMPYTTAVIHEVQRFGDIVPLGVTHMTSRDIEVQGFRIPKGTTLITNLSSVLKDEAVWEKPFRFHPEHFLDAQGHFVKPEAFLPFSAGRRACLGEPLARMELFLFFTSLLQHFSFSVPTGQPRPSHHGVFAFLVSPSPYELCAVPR
Method in brief: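 Luminescent read-out of luciferin formed by 5 nM human CYP2D6 demethylating 30 uM Luciferin-ME EGE (Km level) over 60 min at room temperature after NADPH regeneration addition. Data normalized to full inhibition by 1.43 uM quinidine.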

[14] = molecular target: Cytochrome P450 3A4 (Homo sapiens) (UniProt P08684); assay: qHTS Assay for Inhibitors and Substrates of Cytochrome P450 3A4 (AID 884; active = well fitted curve in the direction sought with a large enough effect; an effect the other way counts as inactive or inconclusive; also: potency is read from the fitted curve at half-maximal effect; nearly all actives have a fitted effect of over 50% in size); details: recombinant CYP3A4, Luciferin-PPXE luminescence; series mostly up to 57.1 µM
Method in brief: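 Luminescent readout of luciferin produced by CYP3A4 (20 nM) dealkylation of Luciferin-PPXE, 25 uM (its KM). NADPH-driven reaction ran 60 min at RT after 10 min compound preincubation; data scaled to 57 uM ketoconazole as 100% inhibition.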

[15] = molecular target: Glucocorticoid receptor (Homo sapiens) (UniProt P04150); assay: GR-GFP Redistribution (AID 450;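 active = compounds whose dose series gives a full or clear partial fitted curve of increased nuclear translocation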; also: potency is read from the fitted curve at half-maximal effect); details: U2OS GR-GFP nuclear translocation, laser cytometry, 2 h
[16] = measured here: cell count channel max response
[17] = measured here: lipid channel max response

CS(=O)(=O)N1CCC2(CC1)CN(c1cccc(-c3ccccc3)c1)C2
active: Potency [3] 5.01 µM
-21%: max response [9, 17]
-11.7%: max response [9, 16]
inactive: Potency [1] > 11.4 µM | activity change, negative = inhibition [2] 6.38% | activity change, negative = inhibition [4] 9.12% | activity, negative = inhibition [5] -14.9% | Potency [6] > 46 µM | Potency [7] | Potency [8] | activity change, negative = inhibition [9] -16.1% | Potency [10]

COc1ccc(NC(=O)N2CC[C@@]3(CCCN(C(=O)c4ccc(OC)cc4)C3)C2)cc1
22%: max response [9, 16]
26.4%: max response [9, 17]
inactive: Potency [1] > 11.4 µM | activity change, negative = inhibition [2] 5.18% | activity change, negative = inhibition [4] 10.5% | activity, negative = inhibition [5] 2.5% | outcome [11] | Potency [7] | Potency [12] | activity change, negative = inhibition [9] 3.11% | Potency [10]
active: Potency [3] 25.1 µM

O=C(c1ccco1)N1CCC[C@@]2(CCN(Cc3ccccc3)C2)C1
7.17%: max response [9, 17]
inactive: Potency [1] > 11.4 µM | activity change, negative = inhibition [2] -5.26% | Potency [3] | activity change, negative = inhibition [4] -3.82% | activity, negative = inhibition [5] -7.43% | Potency [6] > 46 µM | Potency [7] | Potency [12] | activity change, negative = inhibition [9] 2.21% | Potency [10]
active: Potency [13] 2 µM
-0.541%: max response [9, 16]

O=C(Nc1cccc(F)c1)N1CCCC2(CCN(C(=O)c3ccncc3)CC2)C1
active: Potency [3] 12.6 µM | Potency [8] 0.0794 µM | Potency [14] 6.31 µM
19.3%: max response [9, 16]
28.5%: max response [9, 17]
inactive: Potency [1] > 11.4 µM | activity change, negative = inhibition [2] -4.33% | activity change, negative = inhibition [4] -19.9% | Potency [6] > 46 µM | outcome [11] | Potency [7] | Potency [12] | activity change, negative = inhibition [9] 6.14% | Potency [10]

O=C(c1ccncc1)N1CCC2(CC1)CCN(c1cccc(-c3ccccc3)c1)CC2
inactive: Potency [1] > 11.4 µM | activity change, negative = inhibition [2] -1.52% | activity change, negative = inhibition [4] 4.67% | activity, negative = inhibition [5] -12.5% | Potency [6] > 46 µM | Potency [7] | activity change, negative = inhibition [9] 1.19% | Potency [10]
19.1%: max response [9, 16]
21.6%: max response [9, 17]
active: Potency [3] 20 µM | Potency [13] 7.94 µM

COc1ccc(-c2nc3cnc(N4CCNCC4)nc3n(Cc3ccc(F)cc3)c2=O)cc1
inactive: Potency [1] > 11.4 µM | Potency [3] | Potency [15] > 9.22 µM | Potency [6] > 46 µM | outcome [11] | Potency [8] | Potency [12] | activity change, negative = inhibition [9] 4.56% | Potency [10]
15.2%: max response [9, 16]
24.4%: max response [9, 17]
active: activity change, negative = inhibition [2] 83.5% [activator] | activity change, negative = inhibition [4] 88% [activator]

O=C(c1ccco1)N1CCC2(CC1)CCN(c1cccc(-c3ccccc3)c1)CC2
active: Potency [3] 15.8 µM
inactive: Potency [1] > 11.4 µM | activity change, negative = inhibition [2] 8.59% | activity change, negative = inhibition [4] -13.9% | activity, negative = inhibition [5] -16.1% | Potency [6] > 46 µM | Potency [7] | activity change, negative = inhibition [9] 5.77% | Potency [10]
-0.036%: max response [9, 16]
9.11%: max response [9, 17]
